Sampled rows, rich in hits. Any-hit rate of the full collection: about 3.7%.
TMEM16A act: mouse TMEM16A channel activation, primary screen | B-score at 10 µM | Q8BHY3 | HEK293 TMEM16A/YFP-H148Q/I152L, iodide quench fluorescence; hits give low values | 0.3% of 340,000 active;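 active = fluorescence-ratio B-score plate-corrected deviation score at least 3 library SD below zero, with starting fluorescence score within 5 deviations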;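 also: channel opened by trigger with iodide after compound preincubation; score built on the fluorescence ratio of max minus min over baseline; more negative score means more quench and so TMEM16A activation or potentiation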
Target sequence (Q8BHY3 whole entry, looked up): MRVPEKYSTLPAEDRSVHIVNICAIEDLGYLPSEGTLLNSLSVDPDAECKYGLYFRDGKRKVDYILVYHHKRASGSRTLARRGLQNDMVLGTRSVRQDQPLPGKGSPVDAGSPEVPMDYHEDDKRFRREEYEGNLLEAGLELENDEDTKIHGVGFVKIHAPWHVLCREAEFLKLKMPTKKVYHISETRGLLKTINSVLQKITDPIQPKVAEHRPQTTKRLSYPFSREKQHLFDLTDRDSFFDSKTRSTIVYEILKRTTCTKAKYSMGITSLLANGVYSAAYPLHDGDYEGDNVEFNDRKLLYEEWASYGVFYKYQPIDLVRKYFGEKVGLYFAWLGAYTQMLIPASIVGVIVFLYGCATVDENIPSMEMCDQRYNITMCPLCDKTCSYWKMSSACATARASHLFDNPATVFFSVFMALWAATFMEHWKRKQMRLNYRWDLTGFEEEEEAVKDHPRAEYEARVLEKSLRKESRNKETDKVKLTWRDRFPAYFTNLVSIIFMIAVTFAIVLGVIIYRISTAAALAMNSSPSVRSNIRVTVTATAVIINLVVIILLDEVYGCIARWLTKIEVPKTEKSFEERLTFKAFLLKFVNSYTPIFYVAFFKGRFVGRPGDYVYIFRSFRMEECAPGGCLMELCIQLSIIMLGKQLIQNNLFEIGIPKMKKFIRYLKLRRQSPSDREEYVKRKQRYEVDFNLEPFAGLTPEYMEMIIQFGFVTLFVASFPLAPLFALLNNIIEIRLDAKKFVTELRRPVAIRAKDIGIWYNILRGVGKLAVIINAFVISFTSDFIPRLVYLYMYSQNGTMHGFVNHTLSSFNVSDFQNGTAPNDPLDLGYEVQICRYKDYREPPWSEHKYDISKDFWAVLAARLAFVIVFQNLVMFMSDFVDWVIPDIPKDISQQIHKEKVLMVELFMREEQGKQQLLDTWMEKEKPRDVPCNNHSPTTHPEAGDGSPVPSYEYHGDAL
CHT inh: inhibitors of human choline transporter CHT | Q9GZV3 | CHT-expressing cells, membrane potential dye, choline response; hits give low values | B-score at 10 µM | 0.86% of 310,000 active;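 active = B-score over 3 SD under the library average, and starting fluorescence ratio not unusually high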;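 also: choline stimulus applied at its EC90 after an EC20 pre-addition; B-score computed on integrated fluorescence ratio after choline addition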
Kir21 block: Kir2.1 (mouse) channel inhibition. HEK293-Kir2.1, FluxOR thallium flux fluorescence; hits give low values. B-score at 10 µM. 0.85% of 310,000 active;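 active = fluorescence ratio B-score at or below minus 3 SD of library scores, with starting-brightness B-score within 2 SD, cut at about -4.2 in these data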;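 also: channel flux triggered by added potassium and thallium sulfate stimulus; B-score of peak minus minimum fluorescence over baseline after thallium stimulus; more negative B-score means stronger Kir2.1 block with less thallium influx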
CHT PAM: allosterically activates the human high affinity choline transporter; CHT-expressing cells, membrane potential dye, choline EC20; hits give high values; LV-AA mutant CHT in HEK293 cells; B-score at 10 µM; 0.49% of 310,000 active; Q9GZV3;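 active = initial fluorescence not abnormally high and integrated response B-score, plate-corrected, over 3 SD above library mean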
ANO1 block: mouse TMEM16A channel inhibition, primary screen | 1.2% of 310,000 active | normalized B-score (activity score, 25-100; higher = stronger inhibition) at 10 µM | HEK293 TMEM16A/YFP iodide influx fluorescence, ionomycin;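 active = ratio plate-corrected score three or more library SD toward inhibition, starting fluorescence score within five deviations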;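 also: score derived from kinetic fluorescence span divided by baseline fluorescence per well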
GPR7 antagonist: human neuropeptides B/W receptor 1 antagonism | AID 1861 | 1.1% of 290,000 active | P48145 | GPR7-expressing cells, fluorescence antagonist assay | inhibition, % at 4.4 µM; in the data active = inhibition above about 16%, passing the limit was not always enough;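 also: cells stimulated with the agonist NPW; 0% = agonist with vehicle and 100% = vehicle without agonist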
CHT act confirm: human CHT activation, confirmatory screen; 91% of 2,500 active; activation, % at 10 µM; shares compounds with CHT PAM; AID 504833; CHT-expressing cells, membrane potential dye fluorescence (FDSS); % of choline EC20–EC90 response window; HEK293 expressing CHT LV-AA mutant; choline added at its EC20;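 active = primary screen active, with duplicate mean activation above negative control mean plus 3 SD, cut at about 11% in these data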
HEK293 MP dye: counter-screen for CHT activators: effect in parental HEK293 cells. shares compounds with CHT PAM. membrane potential dye fluorescence (FDSS); measured after EC20 choline addition. ratio readout change at 10 µM, hits read low. 62% of 2,500 active. AID 623908;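 active = duplicate-averaged ratio beyond 3 SD from buffer wells, up or down, though filed actives are nearly all decreases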
Starred values were filed as active, the others as inactive; i = inactive; . = not tested or not shown.

SMILES | TMEM16A act | CHT inh | Kir21 block | CHT PAM | ANO1 block | GPR7 antagonist | CHT act confirm | HEK293 MP dye
COc1ccc(OC)c2nc(-c3ccncc3)ccc12 | . | i | 0.68 | i | i | -3.7 | 51.7* | -52*
Cc1c(C)n(Cc2ccccc2)c2ncnc(NN)c12 | i | i | 0.35 | i | i | -11.9 | . | .
Cc1c(NC(=O)c2ccc(C(=O)Nc3c(C)n(C)n(-c4ccccc4)c3=O)cc2)c(=O)n(-c2ccccc2)n1C | i | i | -0.17 | i | i | -18.7 | . | .
CCN1CCN(c2nc3c(C)cccn3c(=O)c2/C=C(\C#N)C(=O)NCCCOC)CC1 | i | i | 0.03 | 7.53* | i | 20.1 | 50.4* | -59.7*
CC(=O)c1ccc(NC(=O)Nc2ccncc2)cc1 | i | i | 0.84 | i | i | -18.6 | 33.5* | -38.4*
CSCCC(NS(=O)(=O)c1ccccc1F)C(=O)Nc1ccncc1 (stereo unspecified) | i | . | . | . | . | . | . | .
CC1(C)Cc2c(sc3c2C2=NCCN2C=N3)CO1 | i | i | 0 | 9.31* | i | -10.5 | 74.9* | -62.6*
COC(=O)c1ccc2c(=O)n(CCCN3CCOCC3)c(=S)[nH]c2c1 | i | i | -0.2 | i | i | -13.2 | 23.7* | -39.8*
CC[n+]1c(/C=C/Nc2ccccc2)sc2ccccc21 | i | i | 0.17 | i | i | -1.4 | 46.1* | -50.8*
O=C(Nc1ccc(OCc2ccccc2)cc1)c1cccc([N+](=O)[O-])c1 | i | i | -0.64 | i | i | -10.6 | . | .
O=C(CNC(=O)c1ccccc1F)NCc1ccncc1 | i | . | . | . | . | . | . | .
COc1ncccc1-c1nnn(-c2ccc(Cl)nc2)n1 | i | i | 0.52 | i | i | -3.7 | 48.3* | -40.8*
O=[N+]([O-])c1ccc(S(=O)(=O)Nc2ccc(-c3ccc(N4CCCC4)nn3)cc2)cc1 | i | i | -0.14 | i | i | . | 15.1* | i
CCCCCC(C)NC(=O)c1cc(S(=O)(=O)N2CCCCC2)ccc1N1CCOCC1 (stereo unspecified) | i | . | . | . | . | . | . | .
CN(C(=O)COC(=O)c1ccc(-c2ccc(O)cc2)cc1)C1CCS(=O)(=O)C1 (stereo unspecified) | i | i | -0.52 | i | i | -8.5 | . | .
c1ccc(CCCNc2ncnc3nc[nH]c23)cc1 | i | i | 1.4 | i | i | -6.5 | . | .
CCCn1c(CN2CCN(C(=O)OCC)CC2)nc2cc(NC(=O)CC)ccc21 | i | i | 0.53 | i | i | 18.0 | 9.8* | i
Clc1cncc(Cl)c1N/N=C/c1ccncc1 | i | i | 2.15 | i | i | -8.2 | 51.5* | -53.1*
Cc1cccn2c(Nc3ccccc3)c(-c3ccccn3)nc12 | i | i | 0 | i | i | 4.3 | 40.7* | -24.6*
COc1cccc2c3c(c(C)nc12)CC(C)O3 (stereo unspecified) | i | i | -0.96 | 9.94* | i | -10.9 | 52.8* | -69.5*
CCOC(=O)c1ccc2nc(NC(=O)C(C)C)sc2c1 | i | i | 0.45 | i | i | -6.7 | . | .
O=C(Nc1ccc(N=Nc2ccccc2)c(NC(=O)C2CCCO2)c1)C1CCCO1 (stereo unspecified) | i | i | 1 | i | i | -13.3 | . | .
Clc1cccc(Cl)c1/C=N/Nc1c(Cl)cncc1Cl | i | i | 0.8 | i | i | -10.6 | . | .
COc1ccc(C2CC(c3c(O)cc(C)oc3=O)=NCCS2)c(OC)c1 (stereo unspecified) | i | i | . | 7.6* | i | 7.5 | 50.9* | i
CNC(=O)/C(C#N)=C/c1c(N2CCN(c3cccc(Cl)c3)CC2)nc2c(C)cccn2c1=O | i | i | 0.39 | i | i | 2.5 | . | .
SMILES | TMEM16A act | CHT inh | Kir21 block | CHT PAM | ANO1 block | GPR7 antagonist | CHT act confirm | HEK293 MP dye
Cn1c(=O)c2c(-c3ccccc3)n(CCCN3CCOCC3)cc2n(C)c1=O | i | i | -1.29 | i | i | -13.2 | 78.6* | -52.2*
COc1ccc(CNC(=S)Nc2ccc3nc(N4CCN(C)CC4)cc(C)c3c2)cc1 | i | i | -0.13 | 6.3* | i | 4.8 | 32.3* | -37.5*
O=C(c1cccc(S(=O)(=O)N2CCc3ccccc32)c1)N1CCN(c2ccccc2)CC1 | i | . | . | . | . | . | . | .
C[n+]1cn(Cc2cc(Cl)ccc2OC(F)F)c2ccccc21 | i | i | -1.99 | 7.26* | i | 6.0 | 54.1* | i
COC(CNc1nc(SC)nc2sc3c(c12)CCN(C)C3)OC | i | i | 0.23 | i | i | -17.9 | . | .
Cc1ccc(CS(=O)(=O)CC(C)(O)c2ccccc2)cc1 (stereo unspecified) | i | i | 0.88 | i | i | 2.8 | . | .
CCOc1ccc(C(C)NC(=S)NC2CCCCC2)cc1OCC (stereo unspecified) | i | i | 0.31 | i | i | -6.7 | . | .
Cc1oc2cc3oc(=O)c(CCC(=O)N4C[C@H]5C[C@@H](C4)c4cccc(=O)n4C5)c(C)c3cc2c1C | i | i | 0.85 | i | i | -7.4 | . | .
COc1ccc(NCc2nc3ccccc3n2CCOc2ccccc2)cc1 | i | i | -4.55* | 6.38* | i | 4.4 | 23.7* | i
O=C(Cn1cccc1C(=O)c1ccccc1)NCCCN1CCOCC1 | i | i | 0.56 | i | i | 4.3 | . | .
CN(CC(=O)NCc1ccc2c(c1)OCO2)S(=O)(=O)c1ccc(Cl)cc1 | i | . | . | . | . | . | . | .
COc1ccc(-n2c(COc3ccc(C)cc3)nnc2SCc2ccc(C#N)cc2)cc1 | i | i | 0 | i | i | -1.5 | . | .
Cc1ccnc(NC(=O)CCC2CCCCC2)c1 | i | i | -2.36 | i | i | 16.9 | 27.1* | i
CC(=O)Nc1cccc(C(=O)OCC(=O)N(c2ccccc2)C2CCS(=O)(=O)C2)c1 (stereo unspecified) | i | . | . | . | . | . | . | .
CNC(=O)Cn1c(C)cc(=O)c2cccc(C)c21 | i | i | 0.43 | 10.5* | i | -3.2 | 62.8* | -72.7*
CCN1CCN(CCNC(=O)c2ccc(/C=C3/Sc4ccccc4N(Cc4cccc(Cl)c4)C3=O)cc2)CC1 | i | i | -5.14* | i | i | 12.7 | 17.3* | -27.8*

High-throughput results: PubChem BioAssay, several laboratories
